The nature of assay [1]: Primary qHTS for inhibitors of nuclear receptor binding SET domain protein 2 (NSD2) in an RCH-ACV wild type WT cells (2C) (AID 1645877; also: nearly all actives have a fitted effect of over 70% in size; also: potency is read from the fitted curve at half-maximal effect; as to activity change, negative = cell killing: % is scaled to controls: 0 for no effect and ±100 for the full control effect). (In general: In qHTS, concentration-response curves come from the screen itself.)
For assay [2], the target named is Glutathione peroxidase 1 (Homo sapiens) (UniProt P07203). The assay can be described thus: Primary qHTS Assay for Inhibitors of Recombinant Selenoprotein Glutathione Peroxidase 1 (GPX1) (AID 1845191). Also: nearly all actives have a fitted effect of over 65% in size. As to activity, negative = inhibition: % is scaled to controls: 0 for no effect and ±100 for the full control effect. Summed up:
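Recombinant GPX1 (10 nM final) was preincubated with compound for 30 min at room temperature, then reacted with 1 mM GSH, 0.5 mM CHP, 0.5 mM NADPH and 100 nM glutathione reductase; NADPH fluorescence (340/450 nm) was read at 0 and 15 min.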

Assay [3] deals with Phospholipid hydroperoxide glutathione peroxidase GPX4 (Homo sapiens) (UniProt P36969). Briefly: Primary qHTS Assay for Inhibitors of Recombinant Selenoprotein Glutathione Peroxidase 4 (GPX4) (AID 1845192). Also: nearly all actives have a fitted effect of over 65% in size. As to activity change, negative = inhibition: series mostly up to about 50 µM; % is scaled to controls: 0 for no effect and ±100 for the full control effect. Summed up:
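GR-coupled readout: 100 nM GR, 1 mM GSH, 0.5 mM NADPH; NADPH fluorescence (ex 340/em 450 nm) read at t=0 and after 15 min RT. GPX4 200 nM, preincubated 30 min with compound; substrate 0.5 mM CHP.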

Assay [4] addresses Luciferin 4-monooxygenase (Photinus pyralis) (UniProt P08659). The assay can be described thus: Primary firefly luciferase (FLuc) qHTS assay for identification of artifact compounds. (AID 1845220). Also: nearly all actives have a fitted effect of over 60% in size. Also: potency is read from the fitted curve at half-maximal effect.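 As to activity change, negative = inhibition: series mostly up to about 54 µM; plate controls were DMSO vehicle for no effect and no enzyme for full effect.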 In a few lines: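 Reaction readout was CCD-imaged luminescence, taken 5 min after adding 10 nM purified firefly enzyme to compound-treated wells holding 10 uM luciferin and ATP in pH 7.6 buffer.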

Assay [5] can be described thus: Primary fluorescence-based thiol-reactive (MSTI) qHTS assay for identification of artifact compounds. (AID 1845221). Also: nearly all actives have a fitted effect of over 65% in size. Also: potency is read from the fitted curve at half-maximal effect.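 As to activity change, negative = thiol reactive: series mostly up to about 54 µM; thiol-reactive compounds lower the probe fluorescence signal.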 Summed up: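 One-hour, room-temperature, dark incubation of compound with 4 uM MSTI in PBS (pH 7.4, 2% DMSO) precedes a fluorescence read at 525 nm excitation, 598 nm emission; Hill-equation fitting yields concentration-response values.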
Assay [6] concerns Nanoluciferase (engineered Oplophorus gracilirostris luciferase). Briefly: Primary Nanoluciferase (NLuc) qHTS assay for identification of artifact compounds. (AID 1845222).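 Also: NLuc secreted into diluted conditioned medium of S16 cells; series mostly up to about 54 µM; 0% = DMSO and -100% = no enzyme.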 In a few lines: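 Concentration-response data were obtained by luminescence after 5 min with Nano-Glo substrate at 1:100. The enzyme was diluted S16 NLuc-expressing cell medium, preincubated with compound for 15 min at RT. Curves were fitted with a 4-parameter Hill model.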

Assay [7] can be described thus: Primary redox qHTS assay for identification of artifact compounds. (AID 1845223).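 Also: 0% = DMSO and 100% = reference compound.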 In a few lines: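 Amplex Red (25 uM) and HRP (250 mU/mL) in HBSS, with compounds for 15 min, then 250 uM DTT for 30 min, room temperature, dark. Fluorescence 525/598 nm read; normalized to DMSO and 10 uM DA3003; Hill fit.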

This is an account of results in PubChem BioAssay (NCATS).

Values joined by “and” are separate entries in the source; they are usually repeats but may differ in a detail not shown here. Equal values may be shown once. Records with an inconclusive call do not appear. Some structures have more than one record in an assay (separate samples or runs), and their calls can disagree. Active and inactive are the calls of the source. Calls follow the shape of the dose curve; as a rule, active = well fitted curve in the direction sought with a large enough effect; inconclusive = small, poorly fitted or top-dose-only effect, or another doubt; inactive = no such curve, though single readings can be large; an effect the other way counts as inactive or inconclusive. Where a SMILES comes first, the peptide text is derived from it. [ ]: non-standard residue; d: D form. dPhe(4-Cl) = N[C@H](Cc1ccc(Cl)cc1)C(=O)O; d2Nal = N[C@H](Cc1ccc2ccccc2c1)C(=O)O; dCit = NC(=O)NCCC[C@@H](N)C(=O)O; d3Pal = N[C@H](Cc1cccnc1)C(=O)O

Phospholipid hydroperoxide glutathione peroxidase GPX4 (Homo sapiens), sequence (P36969 whole entry, looked up): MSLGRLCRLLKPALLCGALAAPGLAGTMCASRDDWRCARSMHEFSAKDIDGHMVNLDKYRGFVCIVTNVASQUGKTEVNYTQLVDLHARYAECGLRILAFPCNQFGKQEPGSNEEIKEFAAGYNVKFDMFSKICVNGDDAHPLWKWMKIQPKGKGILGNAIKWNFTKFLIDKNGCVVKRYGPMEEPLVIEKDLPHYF
Glutathione peroxidase 1 (Homo sapiens), sequence (P07203 whole entry, looked up): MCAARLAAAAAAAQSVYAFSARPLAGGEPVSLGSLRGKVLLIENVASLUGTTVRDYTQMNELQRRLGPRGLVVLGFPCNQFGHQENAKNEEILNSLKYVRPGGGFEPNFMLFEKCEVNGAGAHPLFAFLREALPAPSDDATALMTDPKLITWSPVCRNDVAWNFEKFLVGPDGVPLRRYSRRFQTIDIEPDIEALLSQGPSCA

In the case of `CC1OC(O[C@H]2CC[C@@]3(C)C(CC[C@]4(C)C3CC=C3C5CC(C)(C)CC[C@]5(C(=O)OC5OC(CO)C(OC6OC(COC7OCC(O)C(O)C7O)C(O)C(O)C6O)C(O)C5O)CC[C@]34C)C2(C)C)C(O)C(O)C1OC1OCC(OC2OCC(O)C(O)C2O)C(O)C1O` (some centres undefined), the activity change, negative = cell killing in assay [1] was 2.24% [at 9.23 µM] (inactive). Besides, the values for the activity, negative = inhibition in assay [2] and in assay [6] were -21.4% [at 9.52 µM] (inactive) and 0% [at 11.6 µM] (inactive), respectively. The activity change, negative = inhibition in assay [3] is -7.3% [at 9.73 µM] (inactive); in assay [4] it was -3.25% [at 11.6 µM] (inactive). The activity change, negative = thiol reactive in assay [5] is 94.7% [at 11.5 µM] (inactive). For the same compound, the redox activity (% of DA3003) in assay [7] was 16.2% [at 11.5 µM] (inactive).
On to `C[C@@H]1CC[C@@]2(OC1)O[C@H]1C[C@H]3[C@@H]4CC=C5C[C@@H](O)CC[C@]5(C)[C@H]4CC[C@]3(C)[C@H]1[C@@H]2C`, for which the Potency entry in assay [1], in assay [2], in assay [3], in assay [4], in assay [5] and in assay [6] was “inactive” throughout. Further, in assay [7], the Potency entry was “inactive”.
`COC(=O)c1cc(OC)cc(OC)c1C(=O)c1c(OC)cc2c(c1O)C1CCCC(C)(O2)O1` (centres undefined): the Potency result in assay [1], in assay [2], in assay [3], in assay [4], in assay [5] and in assay [6] was “inactive” throughout. Also, the Potency result in assay [7] is “inactive”.
On to `O=C(O)c1cc2cccc([N+](=O)[O-])c2[nH]1`, for which the Potency entry in assay [1], in assay [2], in assay [3], in assay [4], in assay [6] and in assay [7] was “inactive” in each case. For the same compound, the Potency in assay [5] is 21.2 µM (active).
Regarding `CC/C=C\C/C=C\C/C=C\CCCCCCCC(=O)OCC(O)COC1OC(CO)C(O)C(O)C1O` (centres undefined), the Potency result in assay [1], in assay [2], in assay [3], in assay [4], in assay [5] and in assay [6] was “inactive” each time. Besides, the Potency result in assay [7] is “inactive”.
As for `COc1cc2ncnc(N3CCC(Oc4cnc5ccccc5n4)C3)c2cc1OC` (centres undefined), the Potency in assay [1] was 0.145 µM (active). Further, the Potency entry in assay [2], in assay [3], in assay [4], in assay [5], in assay [6] and in assay [7] was “inactive” throughout.
As to `Cc1cc(C)c(CNC(=O)c2cc(-c3ccc(CN4CCOCC4)cc3)cc3c2cnn3C2CCCC2)c(=O)[nH]1`, the Potency entry in assay [1] was “inactive and 18.6 µM (active)”. The Potency result in assay [2], in assay [3], in assay [4], in assay [5] and in assay [7] was “inactive” each time.
`CC(C)C[C@H](CC(=O)NO)C(=O)N[C@H](C(=O)N[C@@H](C)C(=O)NCCN)C(C)(C)C`: the activity change, negative = cell killing in assay [1] is -8.71% [at 9.23 µM] (inactive). Further, the results for the activity, negative = inhibition in assay [2] and in assay [6] were -2.8% [at 9.52 µM] (inactive) and 2.44% [at 11.6 µM] (inactive), respectively. Besides, the results for the activity change, negative = inhibition in assay [3] and in assay [4] were -8.26% [at 9.73 µM] (inactive) and -1.85% [at 11.6 µM] (inactive), respectively. The activity change, negative = thiol reactive in assay [5] is 1.54% [at 11.5 µM] (inactive). Moreover, in assay [7], the redox activity (% of DA3003) is 0.177% [at 11.5 µM] (inactive).
For the compound `CC1(C)CC[C@]2(C(=O)O[C@@H]3O[C@H](CO)[C@@H](O)[C@H](O)[C@H]3O)CC[C@]3(C)C(=CCC4[C@@]5(C)C[C@@H](O)[C@H](O)C(C)(C)C5[C@H](O)C[C@]43C)[C@@H]2[C@@H]1O` (some centres undefined), the Potency entry in assay [1], in assay [2], in assay [3], in assay [4], in assay [5] and in assay [6] was “inactive” each time. In addition, the Potency result in assay [7] is “inactive”.
Turning to `Cc1c2cc(c(C(=O)O)c1C)OC1OC(C(O)C(O)C1O)C(O)C(O)C1OC(O2)C(O)C(O)C1O` (centres undefined), the Potency entry in assay [1], in assay [2], in assay [3], in assay [4] and in assay [6] was “inactive” in each case.
For `CC(C)=C/C=C\[C@H](C)[C@H]1CC[C@]2(C)C[C@@H]3C(C)=CC(=O)C3/C(CO)=C\C[C@@H]12` (some centres undefined), in assay [1], the Potency was 11.3 µM (active). Also, the Potency result in assay [2], in assay [3], in assay [4], in assay [5], in assay [6] and in assay [7] was “inactive” in each case.
In the case of `COC(=O)c1ccc(OC(CO)C(O)c2ccc(O)c(OC)c2)c(OC)c1` (centres undefined), the Potency entry in assay [1], in assay [2], in assay [3], in assay [4], in assay [5] and in assay [6] was “inactive” in each case. Besides, the Potency result in assay [7] was “inactive”.
Turning to `COC(=O)CCSCc1ccc(-c2onc(C)c2NC(=O)OC(C)c2ccccc2Cl)cc1` (centres undefined), the Potency entry in assay [1], in assay [2], in assay [3], in assay [4], in assay [5] and in assay [7] was “inactive” throughout.
Turning to `CC1(C)CC[C@]2(CO[C@@H]3O[C@H](CO)[C@@H](O)[C@H](O)[C@H]3O)[C@@H](O)C[C@]3(C)C(=CCC4[C@@]5(C)CC[C@H](O[C@@H]6O[C@H](CO[C@@H]7O[C@H](CO[C@@H]8OC[C@@H](O)[C@H](O)[C@H]8O)[C@@H](O)[C@H](O)[C@H]7O)[C@@H](O)[C@H](O)[C@H]6O)C(C)(C)C5CC[C@]43C)[C@@H]2C1` (some centres undefined), the activity change, negative = cell killing in assay [1] is -16% [at 9.23 µM] (inactive). Besides, the Potency entry in assay [2] and in assay [3] was “inactive” in each case. Moreover, the activity change, negative = inhibition in assay [4] was -4.11% [at 11.6 µM] (inactive). For the same compound, the activity change, negative = thiol reactive in assay [5] is 75.4% [at 11.5 µM] (inactive). Further, the activity, negative = inhibition in assay [6] is 0.495% [at 11.6 µM] (inactive). In assay [7], the redox activity (% of DA3003) was 13.8% [at 11.5 µM] (inactive).
As for `CC(=O)/C=C/[C@H]1[C@](C)(O)[C@@H](O)[C@H](OC(C)=O)C2C(C)(C)CCC[C@@]21C` (some centres undefined), the Potency entry in assay [1], in assay [2], in assay [3], in assay [4], in assay [5] and in assay [6] was “inactive” throughout. The Potency entry in assay [7] is “inactive”.
Consider `CC1=CC(=O)CC(C)(C)C1/C=C/C(C)O[C@@H]1O[C@H](CO)[C@@H](O)[C@H](O)[C@H]1O[C@@H]1OC[C@](O)(CO)[C@H]1O` (some centres undefined), for which the Potency result in assay [1], in assay [2], in assay [3], in assay [4], in assay [5] and in assay [6] was “inactive” in each case. In assay [7], the Potency result is “inactive”.
For `Cc1ccc(C(=O)Nc2noc3ccccc23)cc1`, the Potency result in assay [1], in assay [2], in assay [3], in assay [5], in assay [6] and in assay [7] was “inactive” in each case. Also, in assay [4], the Potency was 0.0849 µM (active).
`CC(=O)N[C@H](Cc1ccc2ccccc2c1)C(=O)N[C@H](Cc1ccc(Cl)cc1)C(=O)N[C@H](Cc1cccnc1)C(=O)N[C@@H](CO)C(=O)N[C@@H](Cc1ccc(O)cc1)C(=O)N[C@H](CCCNC(N)=O)C(=O)N[C@@H](CC(C)C)C(=O)N[C@@H](CCCN=C(N)N)C(=O)N1CCC[C@H]1C(=O)N[C@H](C)C(N)=O` (Ac-[d2Nal][dPhe(4-Cl)][d3Pal]SY[dCit]LRP[dA]-NH2): the Potency entry in assay [1], in assay [2], in assay [3], in assay [4], in assay [5] and in assay [6] was “inactive” throughout. Besides, the Potency entry in assay [7] was “inactive”.
As for `COC(=O)CCc1cc2ccoc2c(OC)c1O[C@@H]1O[C@H](CO)[C@@H](O)[C@H](O)[C@H]1O`, the Potency result in assay [1], in assay [2], in assay [3], in assay [4], in assay [5] and in assay [6] was “inactive” each time. Besides, in assay [7], the Potency result was “inactive”.
